# Source: PubChem BioAssay (NCI)
# Compounds without any hit were thinned out: in the full panel of roughly 83,000, 20% have a hit.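 Single-dose data. Exposure time 48 hours. Values below 10 considered active.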 Activity calls are given as the source filed them.
# System: MDA-MB-468 breast
# Experiment: NCI-60 one-dose screen, 48 h (100 = growth as untreated, 0 = no growth, -100 = all killed)
# Settings: 10 µM unless noted
row,Compound,growth
1,O=C(Nc1cccnc1Nc1ccc(Cl)cc1)c1cn(Cc2ccc(F)cc2)nn1,99.5% (inactive)
2,CCCOC(=O)Nc1nc2ccc(SCC)cc2s1,46.2% (inactive)
3,C=CCn1c(SCC(=O)NCc2cc(C)c(O)c(C)c2)nc2ccc(Cl)cc2c1=O,91.1% (inactive)
4,Cc1ccc(NC(=O)c2sc3nc4c(cc3c2N)C(=O)CCC4)cc1,32.7% (inactive)
5,O=C(/C=C/c1cc2ccccc2[nH]c1=O)c1ccc2c(c1)OCO2,114% (inactive)
6,C#Cc1nc(/C=C/C(=O)NO)cs1,51.7% (inactive)
7,CN1CCOCCN(C)Cc2ccc3ccc(cc3c2)CN(C)CCOCCN(C)Cc2ccc3ccc(cc3c2)C1,52.9% (inactive)
8,CN(C)c1ccc2[nH]c3c(C(N)=O)cc(=O)c(=O)c=3oc2c1,59.2% (inactive)
9,CNC(=S)Sc1ccc([N+](=O)[O-])cc1[N+](=O)[O-],35.6% (inactive)
10,O=S(=O)(NCCNc1nccc(-c2c(-c3ccc(F)c(O)c3)nc3sccn23)n1)c1ccc(O)cc1,31.4% (inactive)
11,COc1cc2c(cc1NC(=O)C(Cl)Cl)-c1ccc(NC(=O)C(Cl)Cl)cc1C2,-58.3% (active)
12,C[N+]1=C(/C=C/c2ccc(I)cc2)C(C)(C)c2ccccc21,95.3% (inactive)
13,O=NC1CC=CCC1c1ccccc1 (stereo not given),104% (inactive)
14,CCOC(=O)c1c(NC(=O)c2cccc(C(F)(F)F)c2)sc2c1CCC(=O)C2,-9.5% (active)
15,COc1cc2ncnc(Nc3ccc(O)cc3)c2cc1OC,17.6% (inactive)
16,CC1(C)NCCC[C@]2(C)[C@H]3CC=C4[C@@H]5C[C@](C)(COC(=O)c6ccccc6C(=O)O)CC[C@]5(C)CC[C@@]4(C)[C@]3(C)CC[C@@H]12,29.5% (inactive)
17,Cc1ccc(S(=O)(=O)c2nc(-c3ccccc3)oc2Sc2nc3ccccc3s2)cc1,52.1% (inactive)
18,CCOC(=O)CSc1nc2sc3c(c2c(=O)n1-c1ccccc1)CCCCC3,122% (inactive)
19,Oc1c(-c2cc(C(F)(F)F)[nH]n2)cc(Cl)c(OCc2ccc(Cl)cc2)c1-c1ccc(Cl)c(C(F)(F)F)c1,-21.4% (active)
20,N#CC(C#N)N=Nc1ccc(Br)cc1,0.0168% (active)

row,Compound,growth
1,N#C/C(=C\c1ccc(-c2ccccc2F)o1)c1nc(-c2ccco2)cs1,-11% (active)
2,O=[N+]([O-])c1ccc(O)c(-c2nc3ccccc3s2)c1,63.5% (inactive)
3,Cc1c2ccccc2c(C)c2c1ccc1ccccc12,20.5% (inactive)
4,C=C(C)C1CCC(=C)C2CCC3(C)OC12/C=C(/COC(C)=O)CCC3O (stereo not given),115% (inactive)
5,CCCCC[C@H]1C/C=C2/C(=O)C(Cl)=C[C@@H]2C/C=C\CCCC(=O)O1,-26.7% (active)
6,O=C(NCc1ccc2c(c1)OCO2)NCC1CCCC(CNC(=O)NCc2ccc3c(c2)OCO3)C1 (stereo not given),104% (inactive)
7,CCc1ccc(NC(=O)N[C@@H](Cc2cc(F)cc(F)c2)C(=O)N[C@@H]2C(=O)N3CCC[C@H]3C(=O)N3CCO[C@H](C)[C@H]3C(=O)N[C@@H](CO)C(=O)N3C[C@H](C)C[C@H]3C(=O)O[C@H]2C)c(F)c1,-7.66% (active)
8,COc1cc2nc(Cl)nc(Nc3cccc(C4=Nc5c(N)nc(N)nc5NC(c5ccc(F)cc5)C4)c3)c2cc1OC (stereo not given),45.8% (inactive)
9,CC(C)Cn1c2c(c(=S)[nH]c1=O)CCC2,112% (inactive)
10,Oc1c(Br)cc(Cl)cc1C(c1cc(Cl)cc(Br)c1O)C(Cl)(Cl)Cl,-4.05% (active)
11,CCOc1cccc(/C=N/NC(=O)c2cccc(Nc3ccnc(C(F)(F)F)c3)c2)c1O,31.4% (inactive)
12,Cc1nc2sc(C(=O)Nc3ccccc3)c(N)c2cc1C(=O)c1ccccc1,9.68% (active)
13,NNC(=O)c1ccc(-n2nc(-c3ccccc3)c3ccccc32)cc1,38.3% (inactive)
14,COc1ccc(C)c2sc(N(Cc3cccnc3)C(=O)c3ccc(C#N)cc3)nc12,-13.4% (active)
15,CC(C)CCSc1nc(-c2ccc(F)cc2)c(C#N)c(N2CCCCC2)n1,104% (inactive)
16,CNC(=O)c1cc(Oc2cccc3nc(Nc4ccc(Cl)c(F)c4)ccc23)ccn1,51.3% (inactive)
17,COc1cc(NC(=O)c2cccc(-c3cc(=O)c4c(OC)c(OC)c(OC)cc4o3)c2)cc(OC)c1OC,47.4% (inactive)
18,COc1ccc(-c2nnc(SCC(=O)Nc3ccc(C(=O)/C=C/c4ccc(OC)c(OC)c4)cc3)o2)cc1,88.7% (inactive)
19,CN(C)CCCOc1ccc(NC2=C(Cl)C(=O)C(Nc3ccc(OCCCN(C)C)cc3)=C(Cl)C2=O)cc1,-57.2% (active)
20,O=[N+]([O-])c1ccccc1NC1c2ccccc2Oc2ccccc21,30.6% (inactive)
